Assay results taken from PubChem BioAssay (NCI).
The panel holds about 79,000 compounds, 15% with a hit somewhere; the sample as a whole holds those more often. Calls of active or inactive are those of the source. Cut-off read from the data, not from the text of the source: active = growth inhibition above about 70%; inactive = the rest.

Assays:
[1] = NCI Yeast Anticancer Drug Screen. Data for the mlh1 strain (AID 171);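 note: 0% = growth of vehicle-treated control cultures of the same strain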; conditions: S. cerevisiae mlh1 strain growth inhibition, hits give high values
Summary of the method: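 Here the genetically defined yeast mutant is grown with each compound, and the extent to which its growth falls below that of vehicle-exposed cells is reported.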

[2] = NCI Yeast Anticancer Drug Screen. Data for the sgs1 strain (AID 173);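 note: 0% = growth of vehicle-only control cultures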; conditions: S. cerevisiae sgs1 mutant, hits give high values
Summary of the method: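 Relative growth inhibition, referenced to vehicle, was determined in a yeast strain with a defined alteration affecting DNA damage repair or cell cycle control after compound exposure.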

[3] = NCI Yeast Anticancer Drug Screen. Data for the mlh1 rad18 strain (AID 175); conditions: S. cerevisiae mlh1 rad18 strain growth inhibition, hits give high values
Summary of the method: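 In this whole-cell yeast screen, a strain with altered DNA damage repair is challenged with compound, and its growth is measured against matched vehicle-treated controls.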

[4] = NCI Yeast Anticancer Drug Screen. Data for the rad18 strain (AID 177); conditions: S. cerevisiae rad18 mutant growth inhibition, hits give high values
Summary of the method: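 Screen uses a yeast strain with a defined lesion in DNA damage repair; compound effect is read as loss of growth compared to untreated vehicle cultures.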

[5] = NCI Yeast Anticancer Drug Screen. Data for the wt1 strain (AID 149);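 note: 0% = growth of vehicle-treated wt1 cultures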; conditions: S. cerevisiae wt1 strain (SPY 50644) growth inhibition, hits give high values
Summary of the method: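 The wt1 strain was treated with compounds, and growth was compared with vehicle-treated cultures to give inhibition.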

[6] = NCI Yeast Anticancer Drug Screen. Data for the rad50EPP+ strain (AID 151);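 note: 0% = growth of vehicle-treated control cultures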; conditions: S. cerevisiae rad50 mutant strain, hits give high values
Summary of the method: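 One strain with a rad50 alteration (rad50EPP+) was compound-treated, its growth then compared to that of vehicle controls.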

[7] = NCI Yeast Anticancer Drug Screen. Data for the mgt1 strain (AID 153); conditions: S. cerevisiae mgt1 mutant growth inhibition, hits give high values
Summary of the method: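 After exposure of the mgt1 yeast mutant to compound, growth was measured and reported as inhibition compared with vehicle controls.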

[8] = NCI Yeast Anticancer Drug Screen. Data for the rad50 strain (AID 155);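 note: 0% = growth of vehicle-only cultures of the same strain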; conditions: S. cerevisiae rad50 strain growth inhibition, hits give high values
Summary of the method: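 Cells are treated with compound, grown, and their growth is then scored against vehicle-only cultures of the same repair-deficient yeast strain.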

[9] = NCI Yeast Anticancer Drug Screen. Data for the mec2-1 strain (AID 157); conditions: S. cerevisiae mec2-1 strain, hits give high values
Summary of the method: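 Test agents were screened against the mec2-1 yeast strain, with defined DNA repair or cell cycle alteration. Growth was scored as inhibition against vehicle-only controls.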

[10] = NCI Yeast Anticancer Drug Screen. Data for the rad14 strain (AID 159);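 note: 0% = growth of vehicle-treated control cultures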; conditions: S. cerevisiae rad14 strain growth inhibition, hits give high values
Summary of the method: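 Readout: yeast growth inhibition, referenced to vehicle-only cultures. Strain bears a defined alteration in DNA damage repair.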

[11] = NCI Yeast Anticancer Drug Screen. Data for the sgs1 mgt1 strain (AID 161);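 note: 0% = growth of cultures given vehicle only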; conditions: S. cerevisiae sgs1 mgt1 strain, hits give high values
Summary of the method: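 Read-out: growth inhibition vs vehicle controls. Cells: mutant yeast strain deficient in DNA damage repair.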

[12] = NCI Yeast Anticancer Drug Screen. Data for the CLN2oe strain (AID 163);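 note: 0% = growth of vehicle-only control cultures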; conditions: S. cerevisiae CLN2oe strain, hits give high values
Summary of the method: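 Here, growth inhibition in a cell-cycle-altered yeast strain after compound exposure was quantified against vehicle control growth.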

[13] = NCI Yeast Anticancer Drug Screen. Data for the cln2 rad14 strain (AID 165);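 note: 0% = growth equal to vehicle treated cultures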; conditions: S. cerevisiae cln2 rad14 strain, hits give high values
Summary of the method: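 Growth of compound-exposed yeast (cln2 rad14 genotype) measured and expressed as inhibition relative to vehicle.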

[14] = NCI Yeast Anticancer Drug Screen. Data for the bub3 strain (AID 167); conditions: S. cerevisiae bub3 mutant strain, hits give high values
Summary of the method: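 Part of a panel of yeast mutants defective in DNA damage repair or cell cycle regulation. Each strain is grown with compound, and inhibition is calculated relative to solvent-treated cultures.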

[15] = NCI Yeast Anticancer Drug Screen. Data for the wt2 strain (AID 169);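 note: 0% = growth of vehicle-treated yeast cultures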; conditions: S. cerevisiae wt2 strain growth inhibition, hits give high values
Summary of the method: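 Genetically defined yeast strains from a DNA-repair/cell-cycle panel were used. Compound-exposed yeast growth was measured, and the inhibition was calculated relative to vehicle treatment.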

[16] = at 5.0 µM (retest, dose inferred, filed as 0.5)
[17] = at 50.0 µM (retest, dose inferred, filed as 5.0)

Measured: growth inhibition

O=C(Cc1ccccc1)c1ccc(O)cc1
inactive: [1]; at 1.2 µM -13% | [1]; at 3.7 µM 0% | [1]; at 11.0 µM 23% | [1]; at 33.0 µM 68% | [2]; at 1.2 µM -15% | [2]; at 3.7 µM -39% | [2]; at 11.0 µM -5% | [2]; at 33.0 µM 59% | [3]; [16] 56% | [4]; at 1.2 µM -34% | [4]; at 3.7 µM -41% | [4]; at 11.0 µM -11% | [4]; at 33.0 µM 69%
active: [1]; at 100.0 µM 89% | [2]; at 100.0 µM 88% | [3]; [17] 99% | [3]; at 50.0 µM 86.1% | [4]; at 100.0 µM 89%

N#C/C(=C1C=C/C(=N\O)C(Cl)=C\1)c1ccccc1
inactive: [5]; at 1.2 µM -2% | [5]; at 3.7 µM -5% | [5]; at 11.0 µM 2% | [5]; at 33.0 µM 0% | [5]; at 100.0 µM 3% | [6]; at 1.2 µM 2% | [6]; at 3.7 µM 16% | [6]; at 11.0 µM 26% | [6]; at 33.0 µM 21% | [6]; at 100.0 µM 24% | [7]; at 1.2 µM -3% | [7]; at 3.7 µM 1% | [7]; at 11.0 µM 3% | [7]; at 33.0 µM 5% | [7]; at 100.0 µM 10% | [8]; at 1.2 µM 0% | [8]; at 3.7 µM 3% | [8]; [16] 24% | [8]; at 11.0 µM 8% | [8]; at 33.0 µM 13% | [8]; at 50.0 µM 55.8% | [8]; at 100.0 µM 14% | [9]; at 1.2 µM -1% | [9]; at 3.7 µM 0% | [9]; [16] -11% | [9]; at 11.0 µM 2% | [9]; at 33.0 µM 5% | [9]; [17] 36% | [9]; at 50.0 µM 43% | [9]; at 100.0 µM 14% | [10]; at 1.2 µM 2% | [10]; at 3.7 µM 8% | [10]; at 11.0 µM 15% | [10]; at 33.0 µM 17% | [10]; at 100.0 µM 26% | [11]; [16] 52% | [11]; at 50.0 µM 40.1% | [12]; at 1.2 µM 2% | [12]; at 3.7 µM 3% | [12]; at 11.0 µM 6% | [12]; at 33.0 µM 15% | [12]; at 100.0 µM 13% | [13]; [16] 12% | [13]; [17] 46% | [13]; at 50.0 µM -43.9% | [14]; at 1.2 µM -1% | [14]; at 3.7 µM 2% | [14]; [16] 37% | [14]; at 11.0 µM 4% | [14]; at 33.0 µM 14% | [14]; at 100.0 µM 16% | [15]; at 1.2 µM -13% | [15]; at 3.7 µM -11% | [15]; at 11.0 µM -9% | [15]; at 33.0 µM -9% | [15]; at 100.0 µM -1% | [1]; at 1.2 µM -4% | [1]; at 3.7 µM 4% | [1]; at 11.0 µM 7% | [1]; at 33.0 µM 10% | [1]; at 100.0 µM 23% | [2]; at 1.2 µM -3% | [2]; at 3.7 µM 7% | [2]; at 11.0 µM 6% | [2]; at 33.0 µM 16% | [2]; at 100.0 µM 33% | [3]; [16] 45% | [4]; at 1.2 µM -1% | [4]; at 3.7 µM 1% | [4]; at 11.0 µM -2% | [4]; at 33.0 µM 2% | [4]; at 100.0 µM 13%
active: [8]; [17] 76% | [11]; [17] 85% | [14]; [17] 71% | [14]; at 50.0 µM 72.7% | [3]; [17] 87% | [3]; at 50.0 µM 80.7%

Cc1cccc(N2CCN(C(=O)/C(=C/c3ccccc3)NC(=O)c3ccccc3)CC2)c1
active: [4]; at 100.0 µM 70%
inactive: [5]; at 1.2 µM -3% | [5]; at 3.7 µM -1% | [5]; at 11.0 µM -2% | [5]; at 33.0 µM 24% | [5]; at 100.0 µM 31% | [6]; at 1.2 µM 2% | [6]; at 3.7 µM 0% | [6]; at 11.0 µM 0% | [6]; at 33.0 µM 2% | [6]; at 100.0 µM -9% | [7]; at 1.2 µM -4% | [7]; at 3.7 µM -4% | [7]; at 11.0 µM 0% | [7]; at 33.0 µM 44% | [7]; at 100.0 µM 54% | [8]; at 1.2 µM -4% | [8]; at 3.7 µM -48% | [8]; [16] -1% | [8]; at 11.0 µM 29% | [8]; at 33.0 µM 59% | [8]; [17] 48% | [8]; at 50.0 µM 12.3% | [8]; at 100.0 µM 68% | [9]; at 1.2 µM -1% | [9]; at 3.7 µM 0% | [9]; [16] -3% | [9]; at 11.0 µM 8% | [9]; at 33.0 µM 36% | [9]; [17] -26% | [9]; at 50.0 µM 2.95% | [9]; at 100.0 µM 43% | [10]; at 1.2 µM -4% | [10]; at 3.7 µM -6% | [10]; at 11.0 µM 0% | [10]; at 33.0 µM 28% | [10]; at 100.0 µM 35% | [11]; [16] 0% | [11]; [17] 56% | [11]; at 50.0 µM -13.3% | [12]; at 1.2 µM -6% | [12]; at 3.7 µM -6% | [12]; at 11.0 µM 3% | [12]; at 33.0 µM 38% | [12]; at 100.0 µM 33% | [13]; [16] -5% | [13]; [17] 35% | [13]; at 50.0 µM -12.5% | [14]; at 1.2 µM -3% | [14]; at 3.7 µM -1% | [14]; [16] -41% | [14]; at 11.0 µM 5% | [14]; at 33.0 µM 41% | [14]; [17] 38% | [14]; at 50.0 µM 10.1% | [14]; at 100.0 µM 38% | [15]; at 1.2 µM -2% | [15]; at 3.7 µM 6% | [15]; at 11.0 µM 1% | [15]; at 33.0 µM 38% | [15]; at 100.0 µM 46% | [1]; at 1.2 µM -1% | [1]; at 3.7 µM -2% | [1]; at 11.0 µM 4% | [1]; at 33.0 µM 41% | [1]; at 100.0 µM 48% | [2]; at 1.2 µM -2% | [2]; at 3.7 µM 2% | [2]; at 11.0 µM 16% | [2]; at 33.0 µM 53% | [2]; at 100.0 µM 59% | [3]; [16] 1% | [3]; [17] 64% | [3]; at 50.0 µM 25.9% | [4]; at 1.2 µM -2% | [4]; at 3.7 µM 0% | [4]; at 11.0 µM 5% | [4]; at 33.0 µM 51%
